IkB signaling = IkB pathway inhibition in ABC-DLBCL cells. Potency, µM (highest dose often 57.1 µM), inactives show at the highest dose IkBa stabilization activation. 110,000 compounds, 0.04% hits. ABC-DLBCL IkBa-CBG/CBR dual luciferase ratio, 4 h; response scale: scaled: untreated 0%, proteasome inhibitor 100%. AID 445; active = well fitted curve in the direction sought with a large enough effect in the signal ratio, not every such curve was filed as active; inconclusive = small, poorly fitted or top-dose-only effect, or a change in a side signal; the % refers to the signal ratio;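 also: the direction sought is a rising ratio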
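In this assay, an IκBα–CBG68 fusion accumulates when IKK-driven degradation is blocked; native CBR normalizes for cell number. OCI-Ly3 cells were treated 4 h with compound and doxycycline, then green and red light read after Chroma-Glo addition.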
p53ts 32C tox = p53ts cell cytotoxicity, permissive temperature; H1299-p53A138V at 32C, ATP luminescence viability, 24 h; Potency, µM (doses to about 46.1 µM), for the others: at the highest dose activity change, negative = cytotoxicity, most hits filed as cytotoxic; 130,000 compounds, 0.93% hits;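 also: 0% = DMSO and -100% = full killing by reference compound; nearly all actives have a fitted effect of over 55% in size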
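ATP-content luminescence (ATPlite) read-out after 24 h compound exposure at 32C in H1299-p53A138V cells (600/well). Tested up to 46 uM. Normalized to DMSO (0%) and 100 uM tamoxifen (100% killing); Hill-fit AC50.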
Peg3 imprint = induces erasure of genomic imprints in mouse ES cells | mouse ES Peg3-LacZ reporter, beta-gal luminescence, 40 h | Potency, µM (doses to about 60.7 µM), for the others: at the top dose activity change, positive = activation, hits mostly activators | 110,000 compounds, 0.02% hits
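Imprint erasure is scored as LacZ activity from the silenced maternal Peg3 allele in feeder-free female ES cells cultured 40 h with LIF. Luminescence is normalized to in-plate negative controls and fitted to the Hill equation.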
p53ts 39C kill = p53ts cell cytotoxicity, nonpermissive temperature; H1299-p53A138V viability at 39C, ATP luminescence, 24 h; Potency, µM (doses to about 46.1 µM), for inactives: top-dose activity change, negative = cell killing, most hits filed as cytotoxic; 130,000 compounds, 1.5% hits; AID 902; also: % is scaled to controls: 0 for no effect and ±100 for the full control effect; nearly all actives have a fitted effect of over 55% in size
The depositor's hits bear a star; ? = inconclusive; . = not tested or not shown; [ ] = remark or other dose. Rows were chosen to be rich in hits. Some 1.8% of all compounds tested hit in one or more screens of this group. Unless noted, calls follow the shape of the dose curve; as a rule, active = well fitted curve in the direction sought with a large enough effect; inconclusive = small, poorly fitted or top-dose-only effect, or another doubt; inactive = no such curve, though single readings can be large; an effect the other way counts as inactive or inconclusive. Potency is read from the fitted curve at half-maximal effect.

SMILES | IkB signaling | p53ts 32C tox | Peg3 imprint | p53ts 39C kill
CS(=O)(=O)c1ccc2nc(NC(=O)c3ccco3)sc2c1 | ? | 12.6µM* | -78.6% | 12.6µM*
CC(=O)c1ccc(NC(=O)Cn2ncc3c(C)n(Cc4ccc(F)cc4)c(C)c3c2=O)cc1 | 0.8% | -2.9% | -4.3%[10.9 µM] | -6.4%
CCc1nn(CC(=O)N2CCN(c3cccc(C)c3C)CC2)c(=O)c2cc3occc3n12 | 2.6% | 8.4% | -6.7%[10.9 µM] | -7.1%
O=C(NCC12CC3CC(CC(C3)C1)C2)c1cc2n(n1)C(C(F)(F)F)CC(c1ccco1)N2 (stereo not drawn) | 3.6% | -29.7% | -21.2% | 20µM*
COc1ccc(CCNc2oc(COc3ccc(Cl)cc3)nc2C#N)cc1OC | ? | 22.4µM* | -7.5%[10.9 µM] | ?
O=C(Nc1ccccc1C(F)(F)F)c1cc2ccccn2n1 | 3.0% | 10µM* | -31.2%[10.9 µM] | 7.94µM*
CCCOCc1cc(CN2CCN(c3ccccc3OC)CC2)c(O)c2ncccc12 | ? | 15.8µM* | -38.6%[10.9 µM] | 10µM*
Cc1cccc(Cn2ccn(Cc3ccc(Cl)cc3)c(=O)c2=O)c1 | ? | ? | 8.4%[10.9 µM] | 31.6µM*
Cn1c(=O)c2c(nc(NC3CCCCC3)n2Cc2ccccc2)n(C)c1=O | ? | 5.01µM* | -18.9% | 26.1%
CCN(CC)CCCNC(=O)c1ccc(-n2c(=O)c(=O)[nH]c3ccccc32)cc1 | . | -2.2% | . | 9.8%
O=C(Oc1ccc2c(c1)OCO2)c1cccs1 | 0.0% | -2.1% | -2.0% | -9.6%
COc1ccc(NC(=O)N2CCN(c3cc(-c4noc(C)n4)ccc3C)CC2)c(OC)c1 | 0.8% | 7.7% | -11.8%[10.9 µM] | -26.4%
CCCCOc1ccc(C2C(=O)N(C3CCCCC3)CC(=O)N2C2CCCCC2)cc1 (stereo not drawn) | 1.8% | 14.9% | -8.2%[10.9 µM] | -19.0%
COC(=O)Nc1nnc(-c2ccccc2Cl)s1 | -1.4% | 10µM* | ? | 12.6µM*
COc1cccc(CNC(=O)C2CCN(Cc3cc4ccccc4n3Cc3ccc(C)cc3)CC2)c1 | -2.3% | 21.1% | -16.7%[10.9 µM] | -6.4%
CC(C)(C)c1ccc(C(=O)Nc2cnccn2)cc1 | 6.5% | 5.01µM* | -61.3% | 5.01µM*
Cc1noc(C)c1COC(=O)c1ccc(-c2nc3ccccc3s2)s1 | -0.9% | -9.1% | -24.0% | -24.8%
N#CC1=C(N)SC(N)=C(C#N)C1c1ccnc2ccccc12 | 0.0% | 37.4% | -16.4% | 24.3%
O=S(=O)(Nc1cccc(-c2ccc(N3CCCCC3)nn2)c1)c1cccc(F)c1 | -2.2% | 10µM* | -15.6%[10.9 µM] | ?
CCOC(=O)COc1ccc(-c2nnc(-c3ccccc3)o2)cc1 | ? | 10µM* | -95.2% | ?
NC(=S)NCCC[C@@H](N)C(=O)O | 1.6% | 6.2% | . | 4.9%
Fc1cccc(CN2CCc3nc(Nc4ccc5c(c4)OCCO5)ncc3C2)c1F | ? | -8.0% | -6.6%[10.9 µM] | -27.8%
Cc1ccc(CSc2ncc(Cl)c(C(=O)NCc3ccccc3)n2)cc1 | -0.2% | -7.9% | -11.1%[10.9 µM] | -21.0%
CN(Cc1ccccc1)S(=O)(=O)c1ccc(C(=O)Nc2nnc(C3CC3)o2)cc1 | ? | 1.5% | -27.4% | 12.6µM*
CCN1CCN(c2cc(C)c3cc(NC(=O)/C=C/c4ccc(OCCC(C)C)cc4)ccc3n2)CC1 | ? | 11.8% | -32.3%[10.9 µM] | 6.31µM*
SMILES | IkB signaling | p53ts 32C tox | Peg3 imprint | p53ts 39C kill
COCCNc1nc(-c2ccc(N(C)C)cc2)nc2ccccc12 | -5.0%[11.4 µM] | 12.6µM* | -28.1% | 10µM*
CCOC(=O)c1ccc2nc(NC(=O)c3ccco3)sc2c1 | ? | ? | -84.8% | ?
Nc1nc(N)c2nn(-c3ccc(C(=O)O)cc3)nc2n1 | 0.9%[11.4 µM] | -5.2%[9.22 µM] | -6.0%[10.9 µM] | 0.9%[9.22 µM]
O=C(/C=C\c1ccc(O)c(O)c1)OCCc1ccccc1 | 32.2% | ? | . | ?
FC(F)(F)c1cc(CO[C@@H]2CCCN[C@H]2c2ccccc2)cc(C(F)(F)F)c1 | -7.4% | ? | . | 20µM*
COc1cccc(Cn2c(=O)c(-c3cc(F)cc(F)c3)nc3cnc(N4CCNCC4)nc32)c1 | 0.4%[11.4 µM] | ? | -40.8% | 15.8µM*
Cc1ccc(Nc2c(-c3c[nH]c4ccccc34)nc3ccccn23)cc1 | ? | ? | 4.5%[10.9 µM] | 15.8µM*
CCOC(=O)c1c(C)[nH]c(CCC(=O)NCc2ccc(N(C)C)cc2)c1C | -2.8% | 0.0% | -6.7%[10.9 µM] | -3.6%

From PubChem BioAssay
